The list is not random: actives were taken first. Their share in the collection is about 19%.
HT1080-NT tox = qHTS for induction of synthetic lethality in tumor cells producing 2HG: qHTS for the HT-1080-NT fibrosarcoma cell line; Potency, µM (series often up to 46.1 µM), inactives show at the highest dose activity, negative = less viability, actives largely listed as cytotoxic; HT-1080-NT fibrosarcoma viability, CellTiter-Glo ATP luminescence, 48 h; 360,000 tested, 1.6% active;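 further: NT is the 2HG producing partner of a matched IDH1 knockdown line; potency means the concentration at half of the fitted maximal effect; 0% = DMSO-treated cells and -100% = media-only wells without cells; nearly all actives have a fitted effect of over 55% in size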
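HT-1080-NT fibrosarcoma cells (2HG-overproducing), 750 cells/well in RPMI with 5% FBS, dosed after 2 h and incubated 48 h at 37C. CellTiter-Glo luminescence normalized to DMSO and no-cell wells; concentration-response curves fitted and classed.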
DT40 TDP1 no CPT = qHTS for Inhibitors of human tyrosyl-DNA phosphodiesterase 1 (TDP1): qHTS in cells in absence of CPT; DT40 Tdp1-/- hTDP1 cells, no CPT, ATP luminescence, 48 h; Potency, µM (titrated, usually from 46.2 µM), for the others: at the top dose activity change, negative = growth inhibition, hits mostly inhibitors; 420,000 tested, 15% active; AID 686978, 2013; further: potency means the concentration at half of the fitted maximal effect; nearly all actives have a fitted effect of over 55% in size
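Readout: luminescence from CellTiter-Glo after 30 min in the dark at RT. Cells: DT40 Tdp1-/- with stable hTDP1, 400/well. Exposure: compounds alone, ≥48 hr, 37 °C.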
TDP1 cell CPT = qHTS for Inhibitors of human tyrosyl-DNA phosphodiesterase 1 (TDP1): qHTS in cells in presence of CPT | Potency, µM (highest dose often 46.2 µM), for the others: at the highest dose activity change, negative = growth inhibition, most hits filed as inhibitors | 420,000 tested, 12% active | chicken DT40 Tdp1-/-;hTDP1 cells + 20 nM CPT, ATP luminescence, 48 h; further: potency means the concentration at half of the fitted maximal effect; nearly all actives have a fitted effect of over 55% in size
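Cell growth measured by CellTiter-Glo luminescence after a minimum 48 h, 37 C compound exposure with 20 nM CPT in Tdp1-knockout DT40 cells stably expressing hTDP1, seeded 400/well; qHTS titration format.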
IL-1B inflam inh = qHTS for Inhibitors of Inflammasome Signaling: IL-1-beta AlphaLISA Primary Screen; 360,000 tested, 4.7% active; activity change, % at 57.5 µM; THP-1 LPS/ATP IL-1B secretion, AlphaLISA, 16 h; stronger effect = lower value; in the data active means activity change below about -50%; inconclusive means mostly about -30% to -49%
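THP-1 cells pretreated 1 hr with compounds (up to 57.5 uM final), then stimulated with LPS (250 ng/mL final) plus ATP (1.25 mM final); secreted IL-1B measured by AlphaLISA after 16 hr, decreased signal indicating inhibition.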
HT1080 IDH1KD tx = qHTS for induction of synthetic lethality in tumor cells producing 2HG: qHTS for the HT-1080-IDH1KD cell line; AID 686971, 2013; 360,000 tested, 2% active; Potency, µM (doses to about 46.1 µM), for the others: at the highest dose activity, negative = toxicity, actives largely listed as cytotoxic; HT-1080 IDH1 knockdown viability, ATP luminescence, 48 h;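 further: potency means the concentration at half of the fitted maximal effect; 0% = DMSO wells and -100% = cell-free medium wells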
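CellTiter-Glo luminescence after 48 h compound exposure at 37 degrees C of IDH1-knockdown HT-1080 cells in 5% FBS RPMI. %Activity scaled between DMSO wells and cell-free media wells, with curves fitted and assigned curve classes.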
ELG1 DNA repair = qHTS screen for small molecules that inhibit ELG1-dependent DNA repair in human embryonic kidney (HEK293T) cells expressing luciferase-tagged ELG1; HEK293T ELG1-luciferase reporter, luminescence, 16 h; DNA damage induced by 5-fluorouridine; Potency, µM (highest dose often 46.1 µM), for inactives: at the highest dose activity change, negative = inhibition, most hits filed as inhibitors; 330,000 tested, 2.3% active; further: potency means the concentration at half of the fitted maximal effect; nearly all actives have a fitted effect of over 55% in size
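Quantitative HTS, concentration-response format. 2,000 cells/well co-treated with 5-fluorouridine and compound, 16 hr in 5% CO2 at 37 °C; ONE-Glo luminescence read after 30 min.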
Numbers without * were called inactive; ? = inconclusive; / = no result shown; [ ] = remark or other dose. Unless noted, the call rests on the fitted dose curve; in most records, active means well fitted curve in the direction sought with a large enough effect; inconclusive means small, poorly fitted or top-dose-only effect, or another doubt; inactive means no such curve, though single readings can be large; an effect the other way counts as inactive or inconclusive. Unless noted, on the % scale 0 is the no-effect control and ±100 the full control effect.

SMILES | HT1080-NT tox | DT40 TDP1 no CPT | TDP1 cell CPT | IL-1B inflam inh | HT1080 IDH1KD tx | ELG1 DNA repair
N#C/C(=C\c1c(Oc2ccc(Cl)cc2)nc2ccccn2c1=O)C(=O)NC1CCS(=O)(=O)C1 (centres undefined) | -12.7% | ? | -13.8% | -100.2* | ? | 9.9%
CSc1ccc(/C=C(\NC(=O)c2ccc(C)cc2)C(=O)NN)cc1 | -4.4% | 3.8% | 7.7% | ? | 4.0% | 18.3µM*
O=C(CCCn1c(=O)c2sccc2n(CC(=O)NCc2ccco2)c1=O)NCc1ccco1 | 1.4% | -2.9% | -2.4% | 0.0 | 5.6% | 0.0%
Cc1ccc(OC(C)C(=O)Nc2ccncc2)cc1C (centres undefined) | -27.1% | ? | ? | -10.5 | -3.6% | ?
COc1ccc(NC(=O)CSc2n[nH]c(N)n2)cc1OC | -1.0% | -0.1% | 1.3% | -7.1 | 0.5% | 2.4%
OCC1OC(n2cnc3ccccc32)CC1O (centres undefined) | -2.4% | -1.3% | 30.6% | 5.2 | 0.0% | 0.8%
CCS(=O)(=O)n1nc(-c2ccco2)nc1NCc1ccc(C(C)C)cc1 | / | 16.4µM* | ? | / | / | /
Cc1cc(OCC(=O)N2CCN(c3ccccn3)CC2)c(C)cc1Br | 0.8% | ? | ? | -5.1 | 2.6% | -7.3%
CCCCc1ccc(NC(=S)N2CCC(O)CC2)cc1 | -11.9% | 0.4% | 10.4% | 17.8 | -0.8% | 0.0%
CC(=O)NC(CC(=O)OCC(=O)Nc1ccc2c(c1)OCO2)c1ccccc1 (centres undefined) | 15.2% | 5.5% | 4.2% | 3.6 | 6.5% | 6.0%
O=[N+]([O-])c1ccc2nc(Cl)nc(-c3ccccc3)c2c1 | -2.4% | 7.31µM* | 11.6µM* | -5.5 | -3.0% | -0.2%
COc1cccc(CNC(=O)Cn2c(=O)cc(C)c3c(C)nn(C)c32)c1OC | / | 18.4µM* | 23.1µM* | / | / | /
CCN[C@@H]1C[C@H](N)[C@@H](OC2OC(CN)=CCC2N)[C@H](O)[C@H]1O[C@H]1OC[C@](C)(O)[C@H](NC)[C@H]1O (some centres undefined) | / | -7.3% | 5.7% | / | / | /
COc1ccc(CCN(C)c2ccc(S(=O)(=O)N3CCCC3)cc2[N+](=O)[O-])cc1OC | -6.9% | 11.6µM* | 16.4µM* | -14.8 | -16.1% | -27.9%
COC(=O)c1ccc(CNC(=O)C(Cc2ccccc2)NC(=O)c2ccccc2)cc1 (centres undefined) | 1.6% | ? | -23.4% | 30.2 | -0.8% | /
COc1cc2c(cc1OC)C(c1cccs1)N(C(=O)c1ccncc1)CC2 (centres undefined) | ? | ? | 13µM* | 0.0 | 13µM* | -6.1%
CC1CCN(C(=O)CSc2nc(-c3ccccc3)no2)CC1 | / | -24.6% | -16.3% | / | / | /
CC(C)(C)OC(=O)N1CCC(c2c(C(=O)N3CCN(c4ccccn4)CC3)cnn2-c2ccccc2)CC1 | / | ? | -28.7% | / | / | /
COCCN(Cc1ccccc1)C(=O)c1cccc(S(=O)(=O)N2CCN(c3ccc(F)cc3)CC2)c1 | -0.5% | 18.4µM* | ? | -20.4 | -11.1% | ?
CCN(C(=O)CSc1nnc(-c2ccccc2Cl)n1N)c1c(N)n(Cc2ccccc2)c(=O)[nH]c1=O | 2.3% | -11.7% | 17.4% | -25.5 | 12.7% | /
CCCCC/C=C\C/C=C\C/C=C\C/C=C\CCCC(=O)O[C@H](COCCCCCCCCCCCCCCCC)COP(=O)([O-])OCC[N+](C)(C)C | / | 9.1%[4.12 µM] | 7.5%[4.12 µM] | / | / | /
COc1ccc(NC(=O)c2cc(-c3ccc(F)cc3OC(C)C)n[nH]2)cn1 | ? | 23.1µM* | ? | 38.6 | 26.0% | /
Cc1ccc(-n2ncc(C(=O)NC3CC3)c2C2CCN(C(=O)OC(C)(C)C)CC2)cc1 | 15.4% | -3.3% | -18.4% | 35.9 | 17.6% | 0.9%
Cc1ccc(C2=C(O)c3ccccc3C(=O)C2=O)cc1 | -0.3% | -10.9% | -29.0% | 10.6 | -19.8% | -7.1%
O=C1CSC(c2cn(-c3ccccc3)nc2-c2cc3ccccc3o2)N1Cc1ccccc1 (centres undefined) | 0.5% | ? | ? | 5.6 | -9.6% | ?
SMILES | HT1080-NT tox | DT40 TDP1 no CPT | TDP1 cell CPT | IL-1B inflam inh | HT1080 IDH1KD tx | ELG1 DNA repair
CCN1C(=O)/C(=C\c2ccncc2)SC1=Nc1ccc(C)c(C)c1 | -1.6% | 16.4µM* | ? | -100.2* | -15.9% | ?
Cc1cccc(/C=N/NC(=O)c2cc(-c3cccnc3)nc3c2c(C)nn3-c2ccccc2)c1 | 17.0% | 23.1µM* | ? | -13.1 | 9.3% | ?
CN(C(=O)c1ccoc1)c1ccc2ccccc2c1 | -3.3% | ? | 13µM* | 12.4 | -25.4% | -9.3%
OCC1(Cc2ccc(Cl)cc2)CCN(Cc2ccc(Oc3ncccn3)cc2)CC1 | -13.6% | -19.0% | -24.7% | -89.9* | ? | -0.8%
NC(N)=N/N=C/c1ccc(OCc2ccccc2)c(OCc2ccccc2)c1 | 23.1µM* | 18.4µM* | ? | -96.2* | 18.4µM* | ?
COC(=O)c1ccc(C(NC(=O)OCc2ccccc2)/C(F)=C/[C@@H](C)C(=O)NCc2ccc(OC)c(OC)c2)cc1 (some centres undefined) | ? | ? | 23.1µM* | -8.6 | ? | 18.4µM*
CCN(CC)c1ccc(C(=O)NNC(=O)Cn2c(=O)cnc3ccccc32)cc1 | 12.7% | -3.3% | 3.3% | -3.1 | -0.6% | /
COc1cc(C=C2Cc3ccccc3C2=O)cc(OC)c1OC | -0.2% | 8.2µM* | 16.4µM* | 17.1 | -8.7% | /
CCOc1ccc(N(CC(=O)NC2CCCCC2)C(=O)CCC(=O)Nc2nccs2)cc1 | 1.6% | 0.3% | -2.6% | -18.4 | 5.5% | 6.3%
Cc1cc(C)c(NC(=O)CSc2ncc3c(n2)-c2cc(Cl)ccc2N(C)S3(=O)=O)c(C)c1 | / | 0.0461µM* | 0.164µM* | / | / | /
Cc1ccc(N(C(=O)c2csnn2)C(C(=O)NC(C)(C)C)c2cccnc2)cc1 (centres undefined) | 1.6% | -7.0% | -13.5% | 27.5 | 23.7% | 8.8%
COc1ccc(CN([C@H](C)CO)S(=O)(=O)N(Cc2ccccc2)[C@H](CO)C(C)C)cc1 | 12.4% | 16.4µM* | 35.5µM* | 0.0 | 8.1% | -12.5%
CC(C)C[C@H]1CNC(=S)N1CC1CCN(CCCCc2ccccc2)CC1 | 0.3% | ? | ? | ? | -4.0% | /
CC(C)c1ccc(NC(=O)CS(=O)(=O)c2cccc3nsnc23)cc1 | / | ? | -25.8% | / | / | /
CCN(CC)CCNC(=O)c1ccc(Cn2c(=O)c3cccn3c3cccnc32)cc1 | / | -6.7% | 6.0% | / | / | /
